Screening data from PubChem BioAssay.
Many of the other results were omitted from the sample, so hits are more common in it than they were.
Pf Dd2 growth = Plasmodium falciparum Dd2 growth inhibition; P. falciparum Dd2 growth, SYBR Green, 72 h; Potency, µM (series often up to 28.9 µM), usual class: inhibitors; 120,000 tested, 4.3% active; active = well fitted inhibition curve with a large enough effect; also: nearly all actives have a fitted effect of over 65% in size
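Infected erythrocytes (Dd2, 0.3% parasitemia, 2.5% hematocrit final) are added to compound in RPMI-1640/Albumax II medium, grown 72 h at 37C in low oxygen, then lysed with saponin/Triton-X containing SYBR Green and read by fluorescence.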
Numbers stand for hits; [ ] = dose if it differs, or a comment.

`CCOC(=O)c1c(C)[nH]c(C)c1S(=O)(=O)N(C)CC(=O)Nc1cc(Cl)ccc1OC` gave Pf Dd2 growth 10µM.
`CN1CC2(CCCN(CC3CC3)C2)c2cc(C(=O)NCCc3ccccc3)ccc21` (stereo unspecified) gave Pf Dd2 growth 3.2µM.
`O=C(c1ccc(C2CCCNC2)cc1)N1CCN(c2ccncc2)CC1` (stereo unspecified) gave Pf Dd2 growth inactive.
`CCOC(=O)C[C@@H]1C[C@@H](C(C)C)[C@H](CNC(=O)C2CC2)C=C1C` gave Pf Dd2 growth inactive.
Screening CC1=C[C@@H](CO)[C@H](C(C)C)C[C@H]1CC(=O)N1CCN(c2ccccn2)CC1 returned Pf Dd2 growth inactive.
Screening CN1c2cc(C(=O)Nc3ccc(C(F)(F)F)cc3)ccc2C(=O)N2CCCCCC21 (stereo unspecified) returned Pf Dd2 growth 11µM.
O=C(NCCc1ccccc1)c1ccc2c(c1)N(Cc1ccc(F)cc1)C(=O)c1ccccc1S2 was read as Pf Dd2 growth inactive.
Cc1ccoc1C(=O)N1CCC(Oc2ccccc2F)(C(=O)O)CC1 was read as Pf Dd2 growth inactive.
Screening CS(=O)(=O)N(C1CC1)C1CCOC2(CCN(C(=O)CCCc3ccccc3)CC2)C1 (stereo unspecified) returned Pf Dd2 growth inactive.
O=C(c1ccc2c(c1)N(Cc1cccc(Cl)c1)C(=O)c1ccccc1S2(=O)=O)N1CCCCCC1 was read as Pf Dd2 growth inactive.
`O=C(c1ccncn1)N1C[C@@H](COCC2CC2)[C@H](c2ccncc2)C1` gave Pf Dd2 growth inactive.
For COc1ccc2nc(C[C@@H]3C[C@@H](C(C)C)[C@H](CN4C(=O)C(C)=C(C)C4=O)C=C3C)[nH]c2c1 the results were Pf Dd2 growth inactive.
Screening Cc1cccc(C)c1NC(=O)CSc1nc2ccccc2c2nc(CCc3c(C)n[nH]c3C)nn12 returned Pf Dd2 growth inactive.
CC(=O)c1cccc(NC(=O)c2sc3nc4c(cc3c2N)CCCC4)c1 was read as Pf Dd2 growth inactive.
O=C(CCC1CCCN(Cc2cc3c(cc2Cl)OCO3)C1)Nc1ccccc1F (stereo unspecified) was read as Pf Dd2 growth inactive.
For Cc1ccc(C2Cn3nnc(C(=O)N4CCC(C(=O)Nc5cc(F)cc(F)c5)CC4)c3CO2)cc1 (stereo unspecified) the results were Pf Dd2 growth inactive.
For CN1C(=O)CCCCC1C(=O)NC1CCCCC1 (stereo unspecified) the results were Pf Dd2 growth inactive.
For O=C(Cn1nc2c(cc1=O)CCCC2)N1CCN(c2ccc(C(F)(F)F)cn2)CC1 the results were Pf Dd2 growth inactive.
`CCn1cc(C(=O)N2CCN(c3ccc(F)cc3)CC2)c(=O)c2cc(S(=O)(=O)N(C)C3CCCCC3)ccc21` gave Pf Dd2 growth inactive.
c1csc(-c2nc3ccccn3c2Nc2ccc3c(c2)OCCO3)c1 was read as Pf Dd2 growth inactive.
Screening CCO[C@H]1C[C@@H](O)C12CCN(c1ccnc(OC)c1C#N)CC2 returned Pf Dd2 growth inactive.
`CC(C)C(=O)N1Cc2ccccc2CC2(CCCN(CC3CCOCC3)C2)C1` (stereo unspecified) gave Pf Dd2 growth 7.08µM.
CCC1CN(C(=O)N2CCC(C(=O)NCCc3ccc(OC)cc3OC)CC2)c2cc(C)ccc2O1 (stereo unspecified) was read as Pf Dd2 growth 5.62µM.
`COc1cccc(CNC(=O)c2nnn3cc(C)[nH]c(=O)c23)c1` gave Pf Dd2 growth inactive.
Screening COc1ccccc1-c1cc2nc(C)c(CCC(=O)NCCc3ccc(SC)cc3)c(C)n2n1 returned Pf Dd2 growth 13µM.
`CCCNC(=O)CCc1ccnc(N2CCOCC2)c1` gave Pf Dd2 growth inactive.
For CN(C)[C@@H]1[C@@H](NC(=O)Cn2cnc3ccsc3c2=O)[C@H]2CCO[C@H]21 the results were Pf Dd2 growth inactive.
`COc1ccc(N2CC(c3noc(-c4ccc(C(C)(C)C)cc4)n3)CC2=O)cc1OC` (stereo unspecified) gave Pf Dd2 growth inactive.
CCc1ccc(S(=O)(=O)c2cn(C)c3cc(N4CCOCC4)c(F)cc3c2=O)cc1 was read as Pf Dd2 growth inactive.
For Cc1noc(C)c1-c1ccc(S(=O)(=O)N[C@@H]2[C@@H](N)[C@H]3CCO[C@H]32)s1 the results were Pf Dd2 growth inactive.
For Cc1ccc(Cn2cc(S(=O)(=O)c3cccc(C)c3)c(=O)c3cc(F)c(N4CCOCC4)cc32)cc1 the results were Pf Dd2 growth 10µM.
`CCNC(=O)N[C@H]1CC[C@]2(C)CCC([C@H](C)C(=O)NCc3ccccc3OC)[C@H](O)[C@H]2[C@@H]1C` (stereo partly specified) gave Pf Dd2 growth inactive.
Screening CC1CCC(NC(=O)CN2C(=O)NC3(CCCCC3)C2=O)CC1 (stereo unspecified) returned Pf Dd2 growth inactive.
COc1ccc(NC(=O)CC2=C3CCCCC3NC2=O)cn1 (stereo unspecified) was read as Pf Dd2 growth inactive.
O=C1N(C2CCN(S(=O)(=O)c3cnc[nH]3)CC2)C(c2ccncc2)C12CCCCC2 (stereo unspecified) was read as Pf Dd2 growth inactive.
`COc1cccc(CN(C)C(C)c2cccs2)c1` (stereo unspecified) gave Pf Dd2 growth inactive.
For Cc1ccccc1-n1cc(CN(C)C(=O)CN2C(=O)OC(C)(C)C2=O)cn1 the results were Pf Dd2 growth inactive.
COc1ccc(CC(=O)N2CCC(c3n[nH]c(=O)n3-c3ccc(C)cc3)CC2)cc1 was read as Pf Dd2 growth inactive.
Screening CCn1nc(C)c(CNC(=O)C2CCN(C(=O)N3CC4CC(C3)[C@H]3CCCC(=O)N3C4)CC2)c1C (stereo partly specified) returned Pf Dd2 growth inactive.
COc1ccccc1NC(=O)N1CCC(N(C(=O)C2CC2)C2CCOCC2)CC1 was read as Pf Dd2 growth 4.47µM.
Screening O=C(CCC1CCN(C(=O)[C@@H]2C[C@@H]3C=C[C@H]2C3)CC1)Nc1ccc2c(c1)OCCO2 returned Pf Dd2 growth inactive.
Screening O=C(Cc1ccsc1)N1CCC(n2cc(-c3nc(C4CC4)no3)nn2)C1 (stereo unspecified) returned Pf Dd2 growth inactive.
For Clc1ccc2nc(-c3ccc(N4CCOCC4)cc3)c(Nc3ccccc3)n2c1 the results were Pf Dd2 growth inactive.
Cc1oc2ccc(O)c(CN(C)Cc3ccccc3)c2c1C(=O)Nc1cccc(Cl)c1C was read as Pf Dd2 growth 3.2µM.
CCc1cc(=O)n(CC(=O)N2CCN(c3ccccc3F)CC2)c(N2CCOCC2)n1 was read as Pf Dd2 growth 7.94µM.
`COc1ccc(S(=O)(=O)N2CCc3nc4cc[nH]n4c(=O)c3C2)cc1Cl` gave Pf Dd2 growth inactive[5.79 µM].
`Clc1cccc(-c2noc(-c3ccc(NCC4COCCO4)nc3)n2)c1` (stereo unspecified) gave Pf Dd2 growth inactive.
Screening CCOCCN1C(=O)COC[C@@H]1[C@H](O)c1ccc(NC(=O)Nc2ccccc2)cc1 returned Pf Dd2 growth inactive.
`Cc1ccccc1CN1Cc2nc(-c3cnn(C)c3)ccc2OCC1=O` gave Pf Dd2 growth inactive.
`COc1ccc(Cl)cc1C(=O)NCc1nnc2cc(-c3nc(C)no3)ccn12` gave Pf Dd2 growth inactive.
CC(=O)N1CCC(N2CCC3(CC2)CC(C(=O)N2CCOCC2)N(C)C3)CC1 (stereo unspecified) was read as Pf Dd2 growth inactive.
CCc1ccc(NC(=O)c2ccc(F)c(S(=O)(=O)N3CCc4ccccc4C3)c2)cc1 was read as Pf Dd2 growth inactive.
